PubChem BioAssay (EPA / NIEHS)
Values joined by “and” are separate entries in the source; they are usually repeats but may differ in a detail not shown here. Identical values can stand only once. Inconclusive results are not listed. Where a structure was tested more than once in an assay, its records may differ in their call. Active and inactive are the calls of the source. The calls were made as follows: active = hit-call score of the fitted dose curve at least 0.9, where 1 is the maximum; inconclusive = response in the unintended direction; inactive = score below 0.9.

How the values were obtained:
[1] = target: rat CYP2A2, Cyp2a2 (gene 24895) (UniProt P15149); experiment: NVS_ADME_rCYP2A2: NovaScreen (NVS) CYP450-related Enzyme Activity (ADME) Assay for rat CYP2A2 (AID 2283116)
rat CYP2A2, Cyp2a2 (gene 24895), sequence (P15149 whole entry, looked up): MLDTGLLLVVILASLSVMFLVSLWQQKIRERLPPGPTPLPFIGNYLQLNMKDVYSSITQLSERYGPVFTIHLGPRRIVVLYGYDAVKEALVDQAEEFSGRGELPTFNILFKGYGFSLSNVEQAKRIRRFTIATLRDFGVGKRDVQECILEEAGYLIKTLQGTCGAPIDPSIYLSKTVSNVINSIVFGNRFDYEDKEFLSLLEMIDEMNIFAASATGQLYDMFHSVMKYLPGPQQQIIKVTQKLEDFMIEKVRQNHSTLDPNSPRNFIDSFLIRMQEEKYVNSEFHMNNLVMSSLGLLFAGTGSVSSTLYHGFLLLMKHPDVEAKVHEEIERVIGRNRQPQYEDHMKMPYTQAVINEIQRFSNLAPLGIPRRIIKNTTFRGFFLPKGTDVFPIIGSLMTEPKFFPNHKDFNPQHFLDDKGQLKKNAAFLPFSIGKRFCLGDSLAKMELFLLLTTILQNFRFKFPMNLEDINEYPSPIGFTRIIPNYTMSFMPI
In short: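 Compounds first tested in duplicate at 10 uM, then in singleton concentration series up to 20 uM when over threshold. Activity of the recombinant enzyme read by fluorescence at 0.2 h, normalised to acetonitrile vehicle.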

rat CYP3A1, gene 25642 = experiment: NVS_ADME_rCYP3A1: NovaScreen (NVS) CYP450-related Enzyme Activity (ADME) Assay for rat CYP3A1 (AID 2283126)
In short: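 Compounds went first at 10 uM duplicate, then to series with 20 uM maximum. Fluorescence from substrate turnover by the recombinant enzyme was measured 0.5 h post-dosing, inhibition scored against acetonitrile vehicle.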

[2] = target: rat CYP3A2, Cyp3a2 (gene 266682) (UniProt P05183); experiment: NVS_ADME_rCYP3A2: NovaScreen (NVS) CYP450-related Enzyme Activity (ADME) Assay for rat CYP3A2 (AID 2283128)
rat CYP3A2, Cyp3a2 (gene 266682), sequence (P05183 whole entry, looked up): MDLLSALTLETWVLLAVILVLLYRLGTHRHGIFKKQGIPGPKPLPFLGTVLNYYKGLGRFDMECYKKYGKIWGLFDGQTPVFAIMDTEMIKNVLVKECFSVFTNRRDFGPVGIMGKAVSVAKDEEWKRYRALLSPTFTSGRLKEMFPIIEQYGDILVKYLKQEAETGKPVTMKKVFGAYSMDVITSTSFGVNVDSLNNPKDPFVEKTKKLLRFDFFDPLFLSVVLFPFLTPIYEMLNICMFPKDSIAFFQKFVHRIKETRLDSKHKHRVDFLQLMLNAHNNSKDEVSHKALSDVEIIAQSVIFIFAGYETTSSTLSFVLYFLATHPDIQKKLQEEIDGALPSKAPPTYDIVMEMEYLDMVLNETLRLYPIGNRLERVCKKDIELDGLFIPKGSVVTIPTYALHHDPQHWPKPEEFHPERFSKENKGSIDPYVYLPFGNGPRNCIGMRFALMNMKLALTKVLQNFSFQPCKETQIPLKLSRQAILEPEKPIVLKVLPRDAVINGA
Procedure: NVS_ADME_rCYP3A2 is a biochemical, single-readout assay that uses extracted gene-proteins in a cell-free assay. Measurements were taken 0.5 hour after chemical dosing in a 96-well plate.NVS_ADME_rCYP3A2 is one of one assay component(s) measured or calculated from the NVS_ADME_rCYP3A2 assay. It is designed to make measurements of enzyme activity, a form of enzyme reporter, as detected with fluorescence intensity signals by Fluorescence technology.Data from the assay component NVS_ADME_rCYP3A2 was analyzed into 1 assay endpoint. This assay endpoint, NVS_ADME_rCYP3A2, was analyzed in the positive analysis fitting direction relative to Acetonitrile as the negative control and baseline of activity. Using a type of enzyme reporter, loss-of-signal activity can be used to understand changes in the enzymatic activity as they relate to the gene Cyp3a2. Furthermore, this assay endpoint can be referred to as a primary readout, because this assay has produced multiple assay endpoints where this one serves a enzymatic activity function. To generalize the intended target to other relatable targets, this assay endpoint is annotated to the cyp intended target family, where the subfamily is xenobiotic metabolism. […]

[3] = target: rat CYP2C11, Cyp2c11 (gene 29277) (UniProt P08683); experiment: NVS_ADME_rCYP2C11: NovaScreen (NVS) CYP450-related Enzyme Activity (ADME) Assay for rat CYP2C11 (AID 2283118)
rat CYP2C11, Cyp2c11 (gene 29277), sequence (P08683 whole entry, looked up): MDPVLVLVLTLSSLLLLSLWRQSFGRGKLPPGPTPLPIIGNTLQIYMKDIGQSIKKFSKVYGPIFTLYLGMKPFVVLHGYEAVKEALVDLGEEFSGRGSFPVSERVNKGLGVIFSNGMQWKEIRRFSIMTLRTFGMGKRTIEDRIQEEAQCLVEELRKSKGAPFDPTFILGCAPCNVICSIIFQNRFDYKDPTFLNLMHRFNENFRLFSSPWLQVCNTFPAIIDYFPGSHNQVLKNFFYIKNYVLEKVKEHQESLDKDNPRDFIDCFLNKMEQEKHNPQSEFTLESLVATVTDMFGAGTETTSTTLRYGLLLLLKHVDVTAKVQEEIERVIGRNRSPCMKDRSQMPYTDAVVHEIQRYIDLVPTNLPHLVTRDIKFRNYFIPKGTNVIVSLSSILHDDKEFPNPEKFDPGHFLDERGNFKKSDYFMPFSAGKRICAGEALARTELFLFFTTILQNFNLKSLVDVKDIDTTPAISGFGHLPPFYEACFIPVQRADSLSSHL
In short: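 Screened first at 10 uM in duplicate, hits followed by concentration-response. Recombinant rat enzyme activity monitored by fluorescence 0.33 h post-dosing, normalised to acetonitrile negative control.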

rat CYP2C6, gene 293989 = experiment: NVS_ADME_rCYP2C6: NovaScreen (NVS) CYP450-related Enzyme Activity (ADME) Assay for rat CYP2C6 (AID 2283120)
In short: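 Compounds first tested in duplicate at 10 uM, hits (e.g. 30% inhibition) re-run in singleton dose series to a 20 uM top concentration. Enzyme activity of recombinant rat CYP2C6 measured via fluorescent substrate turnover after 1 h; acetonitrile baseline.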

[4] = target: human Acid Phosphatase 1 (ACP1), ACP1 (gene 52) (UniProt P24666); experiment: NVS_ENZ_hACP1: NovaScreen (NVS) Enzymatic Assay for human Acid Phosphatase 1 (ACP1) (AID 2283136)
human Acid Phosphatase 1 (ACP1), ACP1 (gene 52), sequence (P24666 whole entry, looked up): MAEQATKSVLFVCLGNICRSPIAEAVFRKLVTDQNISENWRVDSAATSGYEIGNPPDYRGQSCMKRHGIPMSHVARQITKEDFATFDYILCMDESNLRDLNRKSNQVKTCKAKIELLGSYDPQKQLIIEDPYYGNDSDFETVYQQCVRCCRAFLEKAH
In short: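 Cell-free fluorescence read-out of phosphatase activity, substrate and product separated by mobility shift, taken 1.5 h after compound addition; protein produced in Sf9. Single 25 uM duplicate screen, followed by concentration series for actives, scored as signal loss relative to DMSO.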

CC(=O)O[C@]1(C(C)=O)CC[C@H]2[C@@H]3C=C(Cl)C4=CC(=O)[C@@H]5C[C@@H]5[C@]4(C)[C@H]3CC[C@@]21C
AC50 [1]: 832 nM (active) and 2.03 µM (active) and 1.28 µM (active)
AC50 (rat CYP3A1, gene 25642): 1.2 µM (active)
AC50 [2]: 1.42 µM (active)

CCN(CC)CCOc1ccc(C(=C(Cl)c2ccccc2)c2ccccc2)cc1
AC50 [1]: 3.22 µM (active) and 5.8 µM (active)
outcome [1]: inactive
AC50 [3]: 6.05 µM (active) and 5 µM (active) and 325 nM (active)
AC50 (rat CYP2C6, gene 293989): 4.06 µM (active) and 3.54 µM (active) and 4.76 µM (active)
AC50 (rat CYP3A1, gene 25642): 6.26 µM (active)

COc1ccc(OC(F)(F)F)cc1CN[C@H]1CCCN[C@H]1c1ccccc1
outcome [4]: inactive
